# Screening data: PubChem, National Center for Advancing Translational Sciences (NCATS)
# Sampled rows, rich in hits. Any-hit rate of the full collection: about 19%.
# DT40 TDP1 CPT: DT40-hTDP1 cell growth loss with CPT | 420,000 compounds, 12% hits | Potency, µM (top dose mostly 46.2 µM), for the others: at the top dose activity change, negative = growth inhibition, hits mostly inhibitors | chicken DT40 Tdp1-/-;hTDP1 cells + 20 nM CPT, ATP luminescence, 48 h; also: potency is read from the fitted curve at half-maximal effect; nearly all actives have a fitted effect of over 55% in size
#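 Chicken DT40 Tdp1-/- cells complemented with human TDP1, 400 cells/well, exposed to compounds plus 20 nM camptothecin for at least 48 h at 37 C; viability read as ATP content by CellTiter-Glo luminescence.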
# HT1080NT lethal: kills 2HG-producing HT-1080-NT fibrosarcoma cells. AID 686970. Potency, µM (titrated, usually from 46.1 µM), for the others: top-dose activity, negative = less viability, usual class: cytotoxic. HT-1080-NT fibrosarcoma viability, CellTiter-Glo ATP luminescence, 48 h. 360,000 compounds, 1.6% hits;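 also: NT is the 2HG producing partner of a matched IDH1 knockdown line; potency is read from the fitted curve at half-maximal effect; 0% = DMSO-treated cells and -100% = media-only wells without cells; nearly all actives have a fitted effect of over 55% in size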
#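 Fibrosarcoma NT cells, 750 per well in 5% FBS RPMI, were exposed to compound for 48 hours. Viability: CellTiter-Glo luminescence.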
# IL-1B inflam inh: inflammasome signaling inhibition, IL-1 beta readout; THP-1 LPS/ATP IL-1B secretion, AlphaLISA, 16 h; active compounds read low; activity change, % at 57.5 µM; 360,000 compounds, 4.7% hits; in the data active = activity change below about -50%; inconclusive = mostly about -30% to -49%
#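 Secreted IL-1B measured by AlphaLISA bead assay after 16 h compound exposure of THP-1 cells; compounds (final up to 57.5 uM) added 1 h before LPS (250 ng/mL) and ATP (1.25 mM) stimulation; lower signal means less secretion.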
# DT40 TDP1 no CPT: qHTS for Inhibitors of human tyrosyl-DNA phosphodiesterase 1 (TDP1): qHTS in cells in absence of CPT | DT40 Tdp1-/- hTDP1 cells, no CPT, ATP luminescence, 48 h | Potency, µM (top dose mostly 46.2 µM), for the others: top-dose activity change, negative = growth inhibition, usual class: inhibitors | 420,000 compounds, 15% hits | AID 686978, 2013; also: potency is read from the fitted curve at half-maximal effect; nearly all actives have a fitted effect of over 55% in size
#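 No-CPT arm: Tdp1-/-;hTDP1 DT40 cells (400/well) plus compounds, incubated ≥48 hr at 37 °C. Readout CellTiter-Glo luminescence.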
# HT1080 IDH1KD tx: toxicity to HT-1080 IDH1 knockdown cells (counter line). HT-1080 IDH1 knockdown viability, ATP luminescence, 48 h. Potency, µM (highest dose often 46.1 µM), for inactives: at the highest dose activity, negative = toxicity, usual class: cytotoxic. 360,000 compounds, 2% hits;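 also: potency is read from the fitted curve at half-maximal effect; 0% = DMSO wells and -100% = cell-free medium wells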
#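 In this qHTS, HT-1080 cells depleted of IDH1 are exposed for 48 h at 37 °C to compound titrations. Toxicity is scored from CellTiter-Glo luminescence, with DMSO as full viability and medium alone as none.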
# Numbers without * were called inactive; ? = inconclusive; . = no result shown; [ ] = another dose, or the depositor's remark. Unless noted, calls follow the shape of the dose curve; as a rule, active = well fitted curve in the direction sought with a large enough effect; inconclusive = small, poorly fitted or top-dose-only effect, or another doubt; inactive = no such curve, though single readings can be large; an effect the other way counts as inactive or inconclusive. Unless noted, % is scaled to controls: 0 for no effect and ±100 for the full control effect.
SMILES,DT40 TDP1 CPT,HT1080NT lethal,IL-1B inflam inh,DT40 TDP1 no CPT,HT1080 IDH1KD tx
CC(NC(=O)OCc1ccccc1)c1ccccc1 (centres undefined),12%,-6%,-24,-3%,-12%
CC(C)(C)OC(=O)N1CCC(c2c(C(=O)N3CCOCC3)cnn2-c2cccc(F)c2)CC1,-5%,.,.,8%,.
Cc1cc(C)c(C(=O)COC(=O)c2cccc(S(=O)(=O)NCc3ccccc3)c2)cc1C,?,-10%,23,16µM*,-2%
O=c1c2c3c(sc2ncn1/N=C/c1ccc([N+](=O)[O-])o1)CCCC3,2.6µM*,?,-89*,2.3µM*,?
COc1ccc(Cn2c(C(=O)O)c(CNCc3ccc(OC)cc3OC)c3ccc(C)cc32)cc1,15µM*,.,.,9.2µM*,.
CCC(O)C1CCN(Cc2cn(Cc3ccccc3)nc2-c2cc3ccccc3o2)CC1 (centres undefined),?,?,124,?,-18%
Clc1ccc(CNCCC2=CCCCC2)cc1,-18%,6%,-76*,-21%,-21%
COc1ccccc1CNC(=O)c1cc2sccc2n1Cc1ccc(F)cc1,21µM*,.,.,23µM*,.
CC1=NN(C(=O)Cc2ccccc2)C(O)(c2cccnc2)C1 (centres undefined),4.6µM*,?,22,5.2µM*,?
O=C(Cc1c(F)cccc1Cl)N1CCN(S(=O)(=O)c2cccs2)CC1,-2%,2%,18,-1%,1%
CN(C)c1ccc(NC(=S)Nc2ccc3c(c2)c(=O)n(C)n3-c2ccc(C(C)(C)C)cc2)cc1,21µM*,?,5,12µM*,18µM*
CCc1cc[n+](C2=C([O-])c3ccccc3C(=O)/C2=N\S(=O)(=O)c2cccs2)cc1,2.3µM*,18µM*,-86*,5.2µM*,18µM*
COc1ccc(CNC(=O)c2ccc(CS(=O)Cc3ccccc3Cl)o2)cc1 (centres undefined),?,.,.,18µM*,.
Cc1ccc(S(=O)(=O)c2nc(-c3ccco3)oc2SCc2ccc(F)cc2)cc1,21µM*,.,.,?,.
COc1cccc(-n2c(C)c(C(C)=O)c(C(C)=O)c2C)c1,-2%,15%,-2,-13%,10%
CCc1cc2c(=O)c(-c3nc4ccccc4n3C)c(C)oc2cc1OC(C)=O,?,-7%,17,?,-7%
CCN(CC)c1ccc(NS(=O)(=O)c2ccc(-c3cnc(C4CC4)o3)cc2)c(C)c1,12µM*,.,.,16µM*,.
COc1ccc(OCC(O)Cn2c(Nc3ccccc3)nc3c2c(=O)n(C)c(=O)n3C)cc1 (centres undefined),1%,8%,-4,-14%,7%
Cc1ccc(Cl)cc1N1CCN(C(=O)c2ccc(CS(=O)(=O)c3ccccc3C)o2)CC1,?,.,.,18µM*,.
O=C(COC(=O)/C=C/c1ccccc1)Nc1cc(C(F)(F)F)ccc1N1CCOCC1,-1%,-19%,17,11%,-12%
COc1ccc(NC(=O)CSc2nnc3n2CCCCC3)cc1S(=O)(=O)N1CCOCC1,-4%,4%,1,-9%,12%
COc1ccc(Cl)cc1S(=O)(=O)n1cnc2ccccc21,23µM*,-6%,7,?,-8%
COc1cccc(-c2cc(C(=O)NCc3cccs3)no2)c1,-26%,?,18,-13%,15%
COc1ccc(C2CC(c3cccs3)=NN2C(=O)c2ccc(Br)o2)cc1 (centres undefined),23µM*,-4%,-5,?,-5%
COc1ccc(-c2nc(C)ncc2-c2ccc(Cl)cc2)c(O)c1,15µM*,-1%,-12,-11%,-3%
SMILES,DT40 TDP1 CPT,HT1080NT lethal,IL-1B inflam inh,DT40 TDP1 no CPT,HT1080 IDH1KD tx
Cc1ccc(NS(=O)(=O)c2ccc(Cl)nc2)c(C)c1,?,3%,11,-19%,-5%
CNC(=S)N/N=C/c1ccc(-c2ccc(Cl)c([N+](=O)[O-])c2)o1,8.2µM*,-4%,-54*,9.2µM*,11%
COc1ccccc1N(CC(=O)NCCN1CCOCC1)S(=O)(=O)c1ccc(C)cc1,-6%,-4%,0,-6%,-2%
CCNc1nc(C23CC4CC(CC(C4)C2)C3)cs1,?,-15%,-2,?,-23%
Cc1nc(N2CCCC2)c2c(C(=O)N3CCN(c4ccc(F)cc4)CC3)c(C)oc2n1,-14%,.,.,-21%,.
O=C(Nc1nnc(-c2ccco2)o1)c1ccc(Br)s1,?,-14%,12,?,-18%
CN(Cc1ccccc1)C(=O)c1cccc(NC(=O)Cc2ccc(NC(=O)C3CCCN(C(=O)C4CCC4)C3)cc2)c1 (centres undefined),?,-15%,9,?,-1%
Cc1ccc(NC(=O)/C(C#N)=C/c2cc(C)n(-c3ccc(Br)cc3)c2C)cc1C,4.6µM*,.,.,5.8µM*,.
Cc1ccc(-n2nnnc2-c2cnc(N3CCCC3)nc2C(F)(F)F)cc1,23µM*,-18%,-25,12µM*,?
N=C1C(c2nc3ccccc3c(=O)[nH]2)=C(O)CN1CCO,0%,21%,5,-3%,11%
CCC1CN(CCNC(=O)c2cc3ccccc3oc2=O)Cc2cc(OC)ccc2O1 (centres undefined),2%[9.04 µM],.,.,-9%,.
